Laboratory results published in PubChem BioAssay AID1529 (NMMLSC, 2009).
Out of some 290,000 compounds screened, about 4,200 (1.4%) were called active. For the sample, actives were picked, then their nearest neighbours and some compounds at random. A number with no mark means an inactive call.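 The calls were made as follows: active = binding response more than 3 SD above or below the average of its plate-row segment, actives on both sides; inconclusive = wells at one plate position flagged as instrument error; inactive = the rest.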

What follows are compounds tested against Mitogen-activated protein kinase kinase kinase 3 (Homo sapiens) (UniProt Q99759) (assay: compounds raising or lowering MEK5 association with MEKK3 PB1 – biochemical, wildtype MEKK3, multiplex bead flow cytometry, Alexa488-MEK5, primary screen (AID 1529;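 also: Alexa488 bead fluorescence after subtracting the streptavidin-only scavenger bead signal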)). Conditions: bead-based flow cytometry, Alexa488-MEK5 binding to MEKK3; at 10 µM; actives lie on both sides; 0 = blocked by unlabeled MEK5, 100 = vehicle.
Mitogen-activated protein kinase kinase kinase 3 (Homo sapiens), sequence (Q99759 whole entry, looked up): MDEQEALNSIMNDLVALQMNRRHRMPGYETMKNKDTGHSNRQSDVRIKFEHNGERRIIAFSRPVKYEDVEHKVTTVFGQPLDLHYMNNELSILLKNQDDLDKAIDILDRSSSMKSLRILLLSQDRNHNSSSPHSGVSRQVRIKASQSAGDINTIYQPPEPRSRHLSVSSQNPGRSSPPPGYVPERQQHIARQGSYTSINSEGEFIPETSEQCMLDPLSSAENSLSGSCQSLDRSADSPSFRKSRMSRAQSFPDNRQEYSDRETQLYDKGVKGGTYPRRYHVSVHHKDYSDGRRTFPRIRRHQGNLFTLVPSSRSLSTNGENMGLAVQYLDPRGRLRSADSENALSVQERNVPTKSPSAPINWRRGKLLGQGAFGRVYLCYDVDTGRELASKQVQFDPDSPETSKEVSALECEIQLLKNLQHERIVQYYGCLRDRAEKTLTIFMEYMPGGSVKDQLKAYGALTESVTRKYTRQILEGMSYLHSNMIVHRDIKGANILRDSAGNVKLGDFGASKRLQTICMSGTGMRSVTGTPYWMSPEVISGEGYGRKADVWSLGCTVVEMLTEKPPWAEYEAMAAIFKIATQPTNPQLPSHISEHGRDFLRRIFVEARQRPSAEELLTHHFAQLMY

Compound | binding response (% of control)
CN1CCC(CN)(N2CCN(c3ccccc3)CC2)CC1 | 106%
CCC(CC)c1nnc(NC(=O)C2CCN(C(=O)c3ccco3)CC2)s1 | 102%
CC(C)(C)C(=O)Nc1ccc(-c2cn3cccnc3n2)cc1 | 107%
CC(=O)Nc1ccc(-c2csc(NC(=O)Nc3ccccc3)n2)cc1 | 101%
CC(=O)c1c(C)oc2ccc(NS(=O)(=O)c3ccccc3)cc12 | 101%
COc1cc(/C=N/NC(=O)CNC(=O)c2ccncc2)ccc1OC(C)=O | 105%
Fc1ccccc1/C=N/Nc1cc(N2CCCCC2)ncn1 | 105%
C=CCn1c(C2CC(=O)N(c3ccc(C)cc3)C2)nc2ccccc21 (stereo unspecified) | 96%
CCc1nnc(NC(=O)CCN(c2ccc(C)cc2)S(=O)(=O)c2ccccc2)s1 | 108%
COc1cc(-c2nc(-c3ccncc3)no2)cc(OC)c1OC | 1% [inhibitor] (active)
O=C(CCCOc1ccccc1)Nc1cccc(C(=O)O)c1 | 106%
COc1cccc(/C=N\NC(=O)C2=NNC(=O)C2C)c1O (stereo unspecified) | 128% (active)
CC(C)CCC(C)NC(=O)c1ccc2nccnc2c1 (stereo unspecified) | 61%
FC(F)(F)c1nnc2c3ccccc3c(Cl)nn12 | 107%
Cc1c(S(=O)(=O)NC(C)c2ccccc2)c(=O)n(C)c(=O)n1C (stereo unspecified) | 101%
O=C(COC(=O)c1ccc(N2CCCC2=O)cc1)c1ccc(OC(F)F)cc1 | 1% [inhibitor] (active)
O=C(CCc1nnc2ccc(NCCCN3CCCC3=O)nn12)NCc1ccccc1Cl | 101%
Cc1cc(S(=O)(=O)NCC(C)C)ccc1OCC(=O)NC1CC1 | 102%
CN(Cc1ccccc1)C(=O)c1ccc(COc2ccccc2)cc1 | 109%
CCc1nn(CCCC(=O)Nc2ccc(C)cc2C)c(=O)c2cc3occc3n12 | 99%
CC(=O)Nc1ccc(Oc2ccc3c(c2)C(=O)NC3=O)cc1 | 105%
CCOC(=O)c1cc(-c2nnc(-c3cc(OC)c(OC)c(OC)c3)o2)c(C)nc1C | 100%
CCc1ccc(N(CC(=O)Nc2sc3c(c2C(=O)OC)CCCC3)S(C)(=O)=O)cc1 | 92%

Compound | binding response (% of control)
Cc1ccc(CNC(=O)Cn2c(=O)c3sccc3n(Cc3cccc([N+](=O)[O-])c3)c2=O)cc1 | 141% (active)
CC1CCCC(C)N1C(=O)CSc1nnnn1C1CCCC1 (stereo unspecified) | 101%
O=C(CN(C(=O)c1nsc(Cl)c1Cl)c1cccc(F)c1)NC1CCCC1 | 99%
CC1(C)Cc2cccc(OCC(N)=O)c2O1 | 100%
CCNS(=O)(=O)c1ccc(CCC(=O)N2CCN(c3cc(Cl)ccc3C)CC2)cc1 | 103%
COc1ccc(CNC(=O)CN(Cc2ccccc2Cl)C(=O)c2csnn2)cc1 | 104%
CCOC(=O)c1cc2c(ccn2C)n1CC(=O)N1CCC(C)CC1 | 111%
Cc1noc(C)c1S(=O)(=O)N(C)Cc1ccccc1 | 3% [inhibitor] (active)
COc1ccc(N(C(=O)c2snc(C(N)=O)c2N)C(C(=O)NC2CCCC2)c2ccco2)cc1OC (stereo unspecified) | 101%
CC(=O)Nc1cccc(OCC(=O)/C=C2\N(C)c3ccccc3C2(C)C)c1 | 62% [inhibitor] (active)
COc1cc2c(cc1OC)C(c1ccncc1)CC(=O)N2 (stereo unspecified) | 109%
COC(=O)C1=C[C@@H](C(=O)OC)[C@@H]2C3=C(C(=O)[C@]2(C)NC(=O)c2ccccc2)[C@H](C)n2c(=O)n(C)c(=O)n2[C@@H]3C1 | 108%
NC(=O)COC(=O)c1ccc2c(c1)C(=O)N(Cc1ccco1)C2=O | 99%
C=CCN(CC=C)S(=O)(=O)c1ccc(C(=O)Nc2sc3c(c2C(N)=O)CCCCC3)cc1 | 66% [inhibitor] (active)
C=C1CCN([C@@H](Cc2ccccc2)C(=O)N2CCOCC2)S(=O)(=O)c2ccccc21 | 105%
Cc1ccc(NC(=O)COc2ccc(/C=C3/NC(=O)NC3=O)cc2)cc1 | 99%
CNC(C)C#Cc1ccc2sc3cc(OC)c(OC)cc3c(=O)c2c1 (stereo unspecified) | 110%
COc1ccc(C(=O)C[n+]2ccc(N)c(C)c2C)cc1 | 92%
COc1cccc(OCC(=O)NNC(=O)c2cnccn2)c1 | 2% [inhibitor] (active)
C=CC1=C(C(=O)O)N2C(=O)[C@@H](NC(=O)/C(=N/OCC(=O)O)c3csc(N)n3)[C@H]2SC1 | 97%
CCOC(=O)c1c(Cc2ccc(Cl)cc2)c[nH]c1C | 136% (active)
C/C=C/c1ccc(OCCOc2ccc(C=O)cc2OC)c(OC)c1 | 100%
CCCCc1nnc(NC(=O)CSc2nc(C)cc(=O)[nH]2)s1 | 98%
